Where “and” joins values, the source holds several entries; their conditions need not be identical. Equal entries are not always repeated. Out of some 360,000 compounds screened, about 11,000 (3.1%) were called active. Another 2% or so got no clear call; they are omitted. Rule as the data show it: active = fluorescence intensity above about 16000; inconclusive = no clear call, values can overlap the other calls; inactive = below that. The full list was thinned out, with actives kept by preference.

The assay in a line: compound fluorescence in toxin protease inhibitor counterscreen, primary screen, artefact control for toxin protease inhibitor project, biochemical, multiplex microsphere, HTS (AID 624483). Particulars: compound autofluorescence counterscreen, microsphere flow cytometry; stronger effect = higher value. Background: A counterscreen serves to expose hits that act by an unwanted route or on another target.
In the case of `O=C(NCCC(=O)N1O[C@@H]2C=C[C@H]1C2)OCC1c2ccccc2-c2ccccc21`, the fluorescence intensity is 3360 (inactive). Next, `CCOC(=O)c1ccc(-c2ccc3ncnc(N(C)Cc4sccc4C)c3c2)o1`: 3710 (inactive); `COc1ccc(S(=O)(=O)N2CCC(C(=O)N3CCOCC3)CC2)cc1OC`: 8730 (inactive). Consider `NC(c1csc(NC(=O)Nc2ccccc2Oc2ccccc2)n1)c1ccccc1Cl` (configuration not stated), for which the fluorescence intensity is 3590 (inactive). Consider `Cc1cc2nc(-c3ccco3)c(Cc3cccc(F)c3)n2c(C)c1Br`, for which the fluorescence intensity was 5860 (inactive). With `Oc1cc2c(cc1CN1CCN(c3ccccc3)CC1)OCO2`, the fluorescence intensity is 5830 (inactive). Next, `CC(=O)Nc1ccc(S(=O)(=O)NC2Cc3ccccc3C2)cc1`: 4250 (inactive); `C(=C\c1ccccc1)/CSc1nnc(-c2cccnc2)n1Cc1ccco1`: 23400 (active). Next, `CCCC(=O)Nc1cccc(NC(=S)NC(=O)C(C)Oc2ccc(Cl)cc2Cl)c1` (configuration not stated): 2030 (inactive); `CCCCCCN1CCN(C2CN(Cc3cn(CCCCCC)nn3)S(=O)(=O)C2)CC1` (configuration not stated): 5850 (inactive); `O=C(Cc1ccc(-n2c(=O)c3sccc3n(Cc3ccc(F)cc3)c2=O)cc1)NCc1ccco1`: 5860 (inactive). Regarding `COc1cccc(NC(=O)Nc2ccc(F)cc2)c1`, the fluorescence intensity was 3940 (inactive). As to `COc1cccc(NC(=O)CSc2nnc(C3CCCCC3)n2N)c1`, the fluorescence intensity is 7460 (inactive). Under `CC(C)CC(=O)N1CCC(O)(CS(=O)(=O)Cc2ccccc2)CC1` stands 10100 (inactive); under `CCOc1ccc(S(=O)(=O)N2CCCCCC2)c2ccccc12`, 16700 (active); under `COc1cc2ccccc2cc1C(=O)Nc1ccccc1C`, 3900 (inactive).

For `COc1ccc(CCCNC(=O)C2Cc3c(-c4cccc(C(N)=O)c4)ccnc3O2)cc1` (configuration not stated), the fluorescence intensity was 3760 (inactive). As to `N#C/C(=C/c1cccc([N+](=O)[O-])c1)c1nnc2n1CCCCC2`, the fluorescence intensity was 1990 (inactive). Under `CCCCOC(=O)Nc1nnc(CC(=O)NCc2ccccc2)s1` stands 3980 (inactive). Under `CCOC(=O)N1CCC(Nc2c(NCCN3CCN(c4cccc(Cl)c4)CC3)c(=O)c2=O)CC1` stands 4590 (inactive); under `COc1ccc(CCNC(=O)c2cc3sccc3n2C)cc1OC`, 21800 (active). As for `CCOC(=O)N1CCN(C(=O)COc2ccc3oc4c(c3c2)CCCC4)CC1`, the fluorescence intensity was 4590 (inactive). With `COc1ccc(-c2nc3cc(C)ccn3c2NC2CCCCC2)cc1SC1CCCCC1`, the fluorescence intensity was 20700 (active) and 26600 (active). Under `CCNC(=O)C1(C)CCCN(Cc2noc(-c3ccccc3OC)n2)C1` (configuration not stated) stands 3700 (inactive); under `CCCCCn1nnnc1C1c2ccccc2C(=O)N1Cc1ccco1` (configuration not stated), 6010 (inactive). For the compound `COC(=O)c1sccc1N/N=C(\C)c1ccc(F)c(Cl)c1`, the fluorescence intensity was 22300 (active). Under `COc1cccc(-c2cc(NC(C)=O)c3ncc(-c4cccc(C(C)=O)c4)n3c2)c1` stands 3560 (inactive).

For `COCCOCCn1cnc2ccccc21`, the fluorescence intensity was 9770 (inactive). Next, `COc1ccc(-c2coc3c(C(=O)NC(C)C)cccc23)c(C)c1`: 3850 (inactive); `COc1ccc(-c2nc3ccc(Br)cn3c2Cc2ccc(C)cc2)cc1OC`: 4350 (inactive).

As for `COc1ccc(C(=O)C(C)OC(=O)c2cccc(S(=O)(=O)Nc3c(C)n(C)n(-c4ccccc4)c3=O)c2)cc1` (configuration not stated), the fluorescence intensity is 3490 (inactive).

For `Cc1cccc(NC(=O)C2CCN(S(=O)(=O)c3cccc4cccnc34)CC2)c1`, the fluorescence intensity was 5170 (inactive). Under `OC(c1nnc(-c2ccccc2)o1)c1cccs1` (configuration not stated) stands 4160 (inactive). Under `CC(C)Cn1c(CN(Cc2ccccc2)Cc2ccccc2)nc2c1c(=O)n(C)c(=O)n2C` stands 5910 (inactive); under `COC(=O)Nc1ccc(S(=O)(=O)N(C)CC(F)(F)C(F)F)cc1`, 3990 (inactive); under `CC(OC(=O)CN1C(=O)c2ccccc2C1=O)C(=O)c1ccccc1` (configuration not stated), 8630 (inactive). Next, `CC(=O)OC[C@@H]1CN(Cc2ccccc2)C[C@H](n2cnc3c(NCc4ccco4)ncnc32)O1`: 3590 (inactive).

Turning to `CC1(C(=O)Nc2cccc(Oc3ccccc3)c2)CCN1Cc1ccccc1Cl` (configuration not stated), the fluorescence intensity was 2960 (inactive).

With `N#Cc1ccc(-c2ccc3nccn3c2)cc1`, the fluorescence intensity was 3660 (inactive). Under `CC(C)Nc1nc(NCCOc2ccccc2Cl)c2sccc2n1` stands 4090 (inactive); under `Cc1cc(C(=O)OCC(=O)Nc2ccc(F)c(F)c2)c(C)o1`, 21600 (active); under `O=C(NCc1ccco1)C1CCCN1S(=O)(=O)c1ccccc1C(F)(F)F` (configuration not stated), 4200 (inactive). Under `Cc1occc1C(=O)Nc1nnc(C2CCCCC2)s1` stands 22300 (active); under `CCCCOc1ccc(CSC(=N)N)cc1[N+](=O)[O-]`, 2600 (inactive). Under `CC1=C(C(=O)N2CCOCC2)CC(CC(=O)NCc2cccs2)C(=O)N1CCCN1CCCC1=O` (configuration not stated) stands 4160 (inactive).

Consider `CCOC(=O)c1cnc2c(c(C)nn2CC)c1Cl`, for which the fluorescence intensity is 4390 (inactive). Next, `NNC(=O)CSc1nnc(-c2ccccc2)n1-c1ccccc1`: 3710 (inactive); `O=Cc1c(NCCCN2CCCC2=O)c2ccccc2[nH]c1=O`: 3940 (inactive). Next, `O=C(CSc1nnc(-c2ccncc2)n1-c1ccc(Cl)cc1)Nc1ccc(C(=O)O)cc1`: 3940 (inactive); `CCOC(=O)N1CCN(C(=O)c2cnc3n(c2=O)CCS3)CC1`: 2800 (inactive). Under `O=C(c1ccccc1)c1cc(-c2ccccn2)c(N2CCOCC2)s1` stands 25300 (active); under `CC(=O)c1ccc(Nc2nc(C(N)c3ccccc3Cl)cs2)cc1` (configuration not stated), 3780 (inactive). As for `COc1ccc(OC)c(NC(=O)N[C@H](Cc2ccccc2)C(=O)NN)c1`, the fluorescence intensity was 5710 (inactive). As for `C=C(C)CNC(=S)Nc1ccc(S(=O)(=O)Nc2cnc3ccccc3n2)cc1`, the fluorescence intensity is 4200 (inactive).

Turning to `CCCNC(=O)c1cc(C2CCCCN2S(=O)(=O)c2cn(C)cn2)on1` (configuration not stated), the fluorescence intensity was 3300 (inactive).

As for `Cc1cc(CNCc2c(C(=O)N(C)Cc3ccccc3)nc3ccccn23)nn1C`, the fluorescence intensity was 2160 (inactive). Under `CN(CC(O)COc1ccc(S(=O)(=O)N2CCOCC2)cc1Cl)C1CCCCC1` (configuration not stated) stands 4510 (inactive).

Consider `O=S(=O)(N1CCCCC1)N1CCNCC1`, for which the fluorescence intensity is 9990 (inactive). For `Cc1c(Br)cc(C(=O)N2CCCCCC2)c(C)c1C`, the fluorescence intensity is 4200 (inactive). Under `O=S(=O)(NCc1ccccn1)c1ccc(Br)s1` stands 18000 (active). For the compound `Cc1onc(-c2ccccc2)c1-c1nnc(COC(=O)c2ccc(N(C)C)cc2)o1`, the fluorescence intensity is 3380 (inactive). Next, `C=CCc1cccc2cc(C(=O)OCC)c(=O)oc12`: 2480 (inactive); `COc1cc(NC(=O)C2=CC(c3ccco3)=NS(=O)(=O)N2C)cc(OC)c1OC`: 4170 (inactive); `O=C(COC(=O)c1ccc(F)c(S(=O)(=O)N2CCOCC2)c1)NCc1ccc2c(c1)OCO2`: 3750 (inactive).

As to `O=C(/C=C/[C@H]1O[C@@H](n2ccc(=O)[nH]c2=O)[C@H](O)[C@@H]1O)NCc1ccccn1`, the fluorescence intensity was 4540 (inactive). Next, `O=C(O)C(=Cc1ccccc1[N+](=O)[O-])c1ccccc1`: 3020 (inactive).

In the case of `Brc1ccc(-c2noc(-c3ccccc3)n2)o1`, the fluorescence intensity is 4610 (inactive). In the case of `CCC(C)(C)c1ccc(OCC(=O)N(C)C)c(C(C)(C)CC)c1`, the fluorescence intensity was 4730 (inactive). Turning to `CCOC(=O)CSc1ccccn1`, the fluorescence intensity is 2150 (inactive). Next, `CSc1ccc(CCNC(=O)CS(=O)(=O)Cc2nc(-c3ccccc3F)oc2C)cc1`: 5680 (inactive); `COc1ccc(-c2nc3cnccn3c2NC2CCCCC2)cc1-c1cccc(Cl)c1`: 6580 (inactive) and 3860 (inactive). In the case of `Cc1nc2nc(C)c(CCC(=O)N3CCN(c4ccccc4)CC3)c(C)n2n1`, the fluorescence intensity was 8430 (inactive).

For the compound `c1ccc(COc2nsnc2N2CCOCC2)cc1`, the fluorescence intensity was 4190 (inactive). Next, `CCOC(=O)C1CCN(C(=O)Cc2c(C(=O)O)[nH]c3ccccc23)CC1`: 24500 (active); `N#Cc1c(/N=C/N2CCCC2)oc(-c2ccccc2)c1-c1ccccc1`: 3080 (inactive); `O=C(COC(=O)CCc1nc2ccccc2c(=O)[nH]1)Nc1ccc(N2CCOCC2)cc1`: 4110 (inactive). Next, `N#Cc1ccccc1NC(=O)c1ccc2c(c1)OCO2`: 3490 (inactive); `Nc1c(C(=O)OCC(=O)Nc2ccc(OC(F)F)cc2)[nH]c(=O)[nH]c1=O`: 3380 (inactive). Under `COc1ccc(NC(=S)N2N=CCC2c2ccccc2)cc1` (configuration not stated) stands 22400 (active). Consider `COC(=O)c1sccc1NC(=O)CC1C(=O)NCCN1C(=O)Nc1ccc(F)cc1F` (configuration not stated), for which the fluorescence intensity is 6320 (inactive).

In the case of `COc1ccc2ccccc2c1CNCc1ccccn1`, the fluorescence intensity is 22000 (active).

As to `Nc1nc(SCCOc2ccccc2)n[nH]1`, the fluorescence intensity was 6950 (inactive).

In the case of `COC(=O)c1cc(OC)c(OC)cc1NC(=O)CSc1ccc(C)cc1`, the fluorescence intensity was 25800 (active).

On to `COc1ccc(NC2=CC(=S)NC(C)(C)C2)cc1`, for which the fluorescence intensity was 26300 (active).

For `O=C(Nc1cccnc1)c1noc2c1CCCCC2`, the fluorescence intensity is 24400 (active).

For the compound `CC1(Cc2cccc(C#N)c2)C(=O)Nc2ccc(-c3cccc(C(F)(F)F)c3)cc21` (configuration not stated), the fluorescence intensity is 2910 (inactive). Next, `C=CCn1c(=O)n(C)c2c(=O)n(C)c(=O)n(C)c21`: 3000 (inactive); `COc1cccc(NC(=O)N2CCC(NC(=O)C(Cc3cccc(C)c3)NC(C)=O)CC2)c1` (configuration not stated): 3850 (inactive). As to `O=C(c1ccc2c(c1)OCCO2)C1CCN(S(=O)(=O)c2cccc(F)c2)CC1`, the fluorescence intensity was 17000 (active). Next, `COc1ccccc1CC(=O)Nc1ccc(S(=O)(=O)N2CCCC2)cc1`: 4360 (inactive); `CC(C)c1cccc(C(C)C)c1Nc1cn[nH]c1`: 6170 (inactive). Next, `CCOc1ccc(C(=O)Nc2nccs2)cc1[N+](=O)[O-]`: 2430 (inactive).

The values are drawn from PubChem BioAssay AID624483 (NMMLSC, 2012).
